# Several values for one entry are separate records, joined by “and”; a condition that tells them apart may be missing. Equal values may be shown once. Records with an inconclusive call do not appear. Activity calls are given as the source filed them. Unless noted, the rule behind the calls is not given here.
# Key:
# [1] = test system: Aerobactin synthetase IucA (Klebsiella pneumoniae); assay: inhibition of K. pneumoniae IucA enzyme – biochemical, Tocris library, absorbance (AID 1345561); settings: purified IucA enzyme assay, absorbance (OD) read-out; stronger effect = lower value;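 tested at 8 µM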;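 note: 100% = enzyme without compound and 0% = no enzyme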
# [2] = viability loss with induced miR-34 in A549 – imaging, A549 dox-inducible miR-34, nuclei and caspase counts, primary screen (AID 1347080;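 active = compounds whose cell count with miR-34 switched on is under 0.7 times the count with it off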); settings: A549 miR-34 inducible, Hoechst nuclei count, 48 h
# [3] = chitosan synthesis blockers in C. neoformans – flow cytometry, Cibacron Brilliant Red staining (AID 1347148); settings: Cryptococcus neoformans chitosan, stronger effect = lower value; at 10 µM unless noted;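 note: compound exposure lasted three days at 37 degrees C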
# [4] = galactose survival enhancers in mitochondrial complex I cybrids – cell-based, galactose medium, ATP luminescence, primary screen (AID 1645843;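 active = z-score of at least 1.8 in each of two replicates, scored against plate mean and spread of sample wells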;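 note: positive z means more ATP and so rescue of galactose-driven cybrid death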); settings: complex I mutant cybrid cells, 72 h, stronger effect = higher value
# [5] = compounds altering circadian rhythm period length – cell-based, LOPAC library, luminescence reporter (AID 2774); settings: circadian reporter cells, at 7 µM, actives lie on both sides;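 note: values are relative to mean of DMSO wells on each plate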
# [6] = test system: Hepatitis C virus NS3 helicase; assay: blockers of NS3h binding to ssDNA – biochemical, fluorescence polarization, LOPAC1280 library, primary screen (AID 687035; in the data active = inhibition above about 37%); settings: Purified HCV NS3 helicase, Cy5-dT15 ssDNA binding fluorescence polarization; stronger effect = higher value; concentration not given here
# [7] = compounds altering Cy5-DNA-NS3h complex signal – biochemical, LOPAC1280, artefact control for HCV NS3 helicase inhibitor project (AID 687037); settings: Cy5-DNA-NS3h complex fluorescence interference counterscreen
# [8] = blockers of cellular phospholipid synthesis – cell-based, LOPAC library, screen 4, primary screen (AID 1347384); settings: animal cells, phospholipid biosynthesis inhibition screen; at 10 µM
# [9] = test system: Aerobactin synthetase IucA (Klebsiella pneumoniae, hypervirulent); assay: biochemical IucA inhibition screen of LOPAC library by absorbance (AID 1346212); settings: IucA enzyme assay, absorbance (OD) readout; stronger effect = lower value;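 tested at 8 µM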;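 note: 100% = no compound wells and 0% = no enzyme wells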
# [10] = compounds altering viability of human ES cells (AID 493140); settings: human embryonic stem cell survival screen; stronger effect = higher value;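 note: cells exposed to compounds for four days before counting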
# [11] = P. berghei load reduction in hepatocytes – cell-based, HepG2, luciferase luminescence, HepG2 viability, primary screen (AID 624349; in the data active = parasite load remaining mostly below about 12%, no sharp cut-off; inactive = mostly above about 10%;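 note: 100% = mean of DMSO negative control wells on the same plate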); settings: P. berghei liver stage in HepG2, luciferase luminescence, concentration not given here; parasite load remaining: stronger effect = lower value; viability: measured here: HepG2 viability without parasites
# [12] = MELAS cybrid and Rieske KO viability enhancers – cell-based, MELAS cybrids, Rieske KO mouse fibroblasts, CellTiter-Glo, primary screen (AID 1508586;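 active = mean z-score across replicates of 1.96 or higher in either the MELAS or the Rieske mutant cell line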;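 note: z relative to plate mean and SD of compound and empty wells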); settings: low glucose
# [13] = viability loss in pontine glioma line – cell-based, SU-DIPG-XVII, MIPE5.0, CellTiter-Glo, qHTS, dose response (AID 1347060; cut-off not given, nearly all actives have AC50 up to about 26 µM); settings: CellTiter-Glo ATP luminescence
# [14] = viability loss in pontine glioma line – cell-based, JHH-DIPG-1, MIPE4.0, CellTiter-Glo, qHTS, dose response (AID 1347062; cut-off not given, nearly all actives have AC50 up to about 27 µM); settings: JHH-DIPG-1 viability, CellTiter-Glo ATP luminescence
# [15] = viability loss in pontine glioma line – cell-based, SU-DIPG-IV, MIPE4.0, CellTiter-Glo, qHTS, dose response (AID 1347063; cut-off not given, nearly all actives have AC50 up to about 30 µM;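 note: compound exposure lasted 48 hours before the viability readout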); settings: CellTiter-Glo ATP luminescence
# [16] = viability loss in pontine glioma line – cell-based, SU-DIPG-XIII, MIPE5.0, CellTiter-Glo, qHTS, dose response (AID 1347064; cut-off not given, nearly all actives have AC50 up to about 23 µM;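 for AC50: cells exposed to compound for 48 hours before the viability read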); settings: CellTiter-Glo ATP luminescence
# [17] = viability loss in pontine glioma line – cell-based, SU-DIPG-XXV, MIPE5.0, CellTiter-Glo, qHTS, dose response (AID 1347065; cut-off not given, nearly all actives have AC50 up to about 26 µM;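 note: cells exposed to compound for 48 hours before ATP readout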); settings: CellTiter-Glo ATP luminescence
# [18] = growth inhibition of DIPG cells – cell-based, MIPE4.0 library, CellTiter-Glo luminescence, qHTS (AID 1347066; cut-off not given, nearly all actives have AC50 up to about 30 µM;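 note: cells exposed to compound for 48 hours before readout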); settings: SU-DIPG-VI viability, CellTiter-Glo ATP luminescence
# [19] = growth inhibition of DIPG cells – cell-based, MIPE5.0 library, qHTS (AID 1347068; cut-off not given, nearly all actives have IC50 up to about 30 µM); settings: SU-DIPG-XXV viability
# [20] = compounds altering HSF1 focus formation in cells – imaging, Selleck Cancer Library (AID 1347162; in the data active = plate-normalised HSF1 focus index below about 0.46); settings: human cells, HSF1 nuclear foci imaging, at 10 µM; SSMD: measured here: HSF1 foci SSMD mean; cell count: measured here: cell number; plate-normalised HSF1 focus index: stronger effect = lower value
# [21] = JHH-DIPG-1 glioma cell viability, MIPE5.0 library, CellTiter-Glo luminescence, qHTS (AID 1347067; cut-off not given, nearly all actives have AC50 up to about 26 µM;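 note: cells exposed to compound for 48 hours before readout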); settings: JHH-DIPG-1 glioma viability, CellTiter-Glo ATP luminescence
# [22] = measured here: relative caspase fold change +Dox/-Dox
# [23] = measured here: total cells with miR-34 induction, stronger effect = lower value
# [24] = measured here: total cells without miR-34 induction
# [25] = stronger effect = lower value, cell number ratio, induced over uninduced
# [26] = MELAS cybrid survival, CellTiter-Glo 48 h, stronger effect = higher value
# [27] = Rieske KO mouse fibroblast survival, CellTiter-Glo 72 h
smiles,measurement,setting,value
O=C1C2CCN(CC2)C1(CO)CO,remaining activity,[1],120% (inactive)
same,fold change,[2]; stronger effect = lower value,1.16 (inactive) and 0.936 (inactive) and 0.92 (inactive)
same,fold change,[2]; [22],1.5 and 1.74 and 0.604
same,cell count,[2]; [23],4350 and 5660 and 9650
same,cell count,[2]; [24],3770 and 6050 and 10500
same,fold fluorescence,[3],9.13 [at 269.9 µM] (inactive)
same,z-score,[4],-0.76 (inactive)
C[C@H](N)Cc1cnc[nH]1,remaining activity,[1],92.3% (inactive)
same,fold change,[2]; [25],0.997 (inactive)
same,fold change,[2]; [22],1.13
same,cell count,[2]; [23],9180
same,cell count,[2]; [24],9200
same,z-score,[4],0.12 (inactive)
NC(C(=O)O)c1cc(=O)[nH]o1 (stereo not drawn),period change,[5],0.025 h (inactive)
same,inhibition,[6],-1% (inactive)
same,fluorescence ratio (interference),[7],0.9 (inactive)
same,remaining activity,[1],105% (inactive)
same,fold change,[2]; stronger effect = lower value,1.08 (inactive) and 0.946 (inactive)
same,fold change,[2]; [22],1.44 and 1.4
same,cell count,[2]; [23],10500 and 9700
same,cell count,[2]; [24],9770 and 10300
same,outcome,[8],inactive
same,z-score,[4],0.635 (inactive) and 0.185 (inactive)
COc1ccc(-n2nc(C(F)(F)F)cc2-c2ccc(Cl)cc2)cc1,period change,[5],0.125 h (inactive)
same,remaining activity,[1],119% (inactive)
same,remaining activity,[9],109% (inactive)
same,fold change,[2]; [25],0.91 (inactive)
same,fold change,[2]; [22],0.729
same,cell count,[2]; [23],7020
same,cell count,[2]; [24],7710
same,z-score,[4],-0.695 (inactive)
CCCN(CCC)C1CCc2ccc(O)cc2C1 (stereo not drawn),period change,[5],0.255 h (inactive)
same,inhibition,[6],-4% (inactive)
same,fluorescence ratio (interference),[7],1 (inactive)
same,remaining activity,[1],121% (inactive)
same,fold change,[2]; stronger effect = lower value,0.974 (inactive) and 1.05 (inactive)
same,fold change,[2]; [22],0.963 and 0.686
same,cell count,[2]; [23],10200 and 7960
same,cell count,[2]; [24],10500 and 7600
same,outcome,[8],inactive
same,z-score,[4],-0.285 (inactive) and -0.13 (inactive)
Cc1[nH]c2ccc(O)cc2c1CCN,period change,[5],0.13 h (inactive)
same,inhibition,[6],-6% (inactive)
same,fluorescence ratio (interference),[7],0.9 (inactive)
same,remaining activity,[1],104% (inactive)
same,remaining activity,[9],118% (inactive)
same,fold change,[2]; stronger effect = lower value,1.04 (inactive) and 1.02 (inactive)
same,fold change,[2]; [22],0.914 and 0.703
same,cell count,[2]; [23],10800 and 9460
same,cell count,[2]; [24],10400 and 9310
same,outcome,[8],inactive
same,z-score,[4],0.345 (inactive) and -0.12 (inactive)
CCOC(=O)c1ncn2c1CN(C)C(=O)c1cc(N=[N+]=[N-])ccc1-2,remaining activity,[1],97.3% (inactive)
same,fold change,[2]; [25],0.891 (inactive)
same,fold change,[2]; [22],1.09
same,cell count,[2]; [23],7930
same,cell count,[2]; [24],8900
same,z-score,[4],0.06 (inactive)
C[N+]1(C)CCc2cc3c(cc2[C@H]1[C@@H]1OC(=O)c2c1ccc1c2OCO1)OCO3,period change,[5],-0.02 h (inactive)
same,inhibition,[6],-3% (inactive)
same,fluorescence ratio (interference),[7],1 (inactive)
same,remaining activity,[1],123% (inactive) and 114% (inactive)
same,remaining activity,[9],119% (inactive)
C[C@@]12N[C@@H](Cc3ccccc31)c1ccccc12,survival,[10],4.17 (inactive)
same,parasite load remaining,[11],76.1% (inactive)
same,viability,[11],94%
same,remaining activity,[1],98.4% (inactive)
same,fold change,[2]; stronger effect = lower value,0.9 (inactive) and 1.01 (inactive) and 0.896 (inactive)
same,fold change,[2]; [22],1.15 and 0.684 and 0.656
same,cell count,[2]; [23],9800 and 8290 and 9030
same,cell count,[2]; [24],10900 and 8240 and 10100
same,z-score,[12]; [26],-0.404 (inactive) and 0.719 (inactive)
same,z-score,[12]; [27],-0.00785 and -0.0901
same,z-score,[4],0.79 (inactive)
CN(C)CCN(C)CCc1ccc(Cl)c(Cl)c1,remaining activity,[1],102% (inactive)
same,outcome,[13],inactive
same,outcome,[14],inactive
same,outcome,[15],inactive
same,outcome,[16],inactive
same,outcome,[17],inactive
same,outcome,[18],inactive
same,outcome,[19],inactive
same,fold change,[2]; [25],0.927 (inactive)
same,fold change,[2]; [22],0.848
same,cell count,[2]; [23],8600
same,cell count,[2]; [24],9270
same,SSMD,[20],1.43
same,cell count,[20],7160
same,plate-normalised HSF1 focus index,[20],1.09 (inactive)
same,z-score,[4],-0.285 (inactive)
COc1ccc(C(=O)c2c(C)n(CCN3CCOCC3)c3cc(I)ccc23)cc1,remaining activity,[1],93.9% (inactive)
same,AC50,[15],20.9 µM (active)
same,AC50,[16],23.5 µM (active)
same,AC50,[17],16.6 µM (active)
same,AC50,[18],23.5 µM (active)
same,AC50,[21],23.5 µM (active)
same,fold change,[2]; stronger effect = lower value,1.09 (inactive)
same,fold change,[2]; [22],0.642
same,cell count,[2]; [23],2860
same,cell count,[2]; [24],2630
same,z-score,[4],-0.38 (inactive)
CN1c2ccccc2C(NCCCCCCC(=O)O)c2ccc(Cl)cc2S1(=O)=O (stereo not drawn),remaining activity,[1],117% (inactive)
same,fold change,[2]; stronger effect = lower value,0.955 (inactive) and 0.9 (inactive)
same,fold change,[2]; [22],0.36 and 0.634
same,cell count,[2]; [23],7100 and 7840
same,cell count,[2]; [24],7430 and 8710
same,z-score,[12]; [26],-0.117 (inactive)
same,z-score,[12]; [27],0.00377
same,z-score,[4],0.255 (inactive)
O=C(O)C1=CCCN(CCOC(c2ccc(C(F)(F)F)cc2)c2ccc(C(F)(F)F)cc2)C1,remaining activity,[1],122% (inactive)
same,outcome,[13],inactive
same,outcome,[21],inactive
same,outcome,[19],inactive
same,fold change,[2]; [25],0.921 (inactive)
same,fold change,[2]; [22],0.739
same,cell count,[2]; [23],8210
same,cell count,[2]; [24],8910
same,z-score,[4],5.47 (active)
CC(N)Cc1c[nH]c2ccc(OCc3cccs3)cc12 (stereo not drawn),period change,[5],-0.015 h (inactive)
same,inhibition,[6],-2% (inactive)
same,fluorescence ratio (interference),[7],0.9 (inactive)
same,remaining activity,[1],105% (inactive)
same,fold change,[2]; stronger effect = lower value,1.09 (inactive) and 1.04 (inactive) and 0.983 (inactive)
same,fold change,[2]; [22],0.892 and 0.841 and 0.895
same,cell count,[2]; [23],9650 and 5700 and 7970
same,cell count,[2]; [24],8810 and 5500 and 8110
same,outcome,[8],inactive
same,z-score,[4],-0.655 (inactive) and -0.22 (inactive)
